SmPrx2 inh: Schistosoma mansoni Prx2 inhibition | S. mansoni Prx2 activity coupled to TGR/GSH (TGR is thioredoxin glutathione reductase), NADPH fluorescence loss, qHTS | Potency, µM | 0.07% of 65,000 active | AID 448
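Prx2 activity was followed as the loss of NADPH fluorescence (ex 365/em 450 nm), read every 30 sec for 8 min after H2O2 start. The enzyme mix (50 nM Prx2, 25 nM TGR, GSH, NADPH; pH 7.4 phosphate buffer) was incubated with compound for 15 min at room temperature first.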
AmpC inh det: inhibitors of E. coli AmpC beta-lactamase with detergent; purified AmpC, nitrocefin hydrolysis with detergent; 0.09% of 71,000 active; P00811; Potency, µM (titrated, usually from 28.7 µM), for the others: top-dose activity change, negative = inhibition; active = well fitted curve in the direction sought with a large enough effect; inconclusive = small, poorly fitted or top-dose-only effect; note: % is set by controls: 0 for no effect and ±100 for the full control effect
Target sequence (P00811 whole entry, looked up): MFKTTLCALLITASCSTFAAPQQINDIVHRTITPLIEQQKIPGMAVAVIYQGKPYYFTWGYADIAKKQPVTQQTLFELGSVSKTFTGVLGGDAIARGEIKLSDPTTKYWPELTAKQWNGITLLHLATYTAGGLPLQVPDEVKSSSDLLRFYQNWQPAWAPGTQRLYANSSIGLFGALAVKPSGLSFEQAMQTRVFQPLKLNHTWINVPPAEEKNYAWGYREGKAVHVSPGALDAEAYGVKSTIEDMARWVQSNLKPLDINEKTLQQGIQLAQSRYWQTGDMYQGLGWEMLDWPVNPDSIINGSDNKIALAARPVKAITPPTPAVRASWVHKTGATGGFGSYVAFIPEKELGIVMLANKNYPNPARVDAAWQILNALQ
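E. coli AmpC (5.3 nM) in 20 mM phosphate pH 7.0 with 0.01% Triton X-100, preincubated 15 min RT with compound; nitrocefin (2 uL of 800 uM stock) hydrolysis followed by 480 nm absorbance every 20 s over 4 min.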
AmpC inh no det: blocks E. coli AmpC beta-lactamase in absence of detergent. AmpC nitrocefin hydrolysis, absorbance 480 nm, no detergent. Potency, µM (series often up to 28.7 µM), without a hit: at the top dose activity change, negative = inhibition. 1.8% of 71,000 active. AID 585; note: % of control where 0% means no effect
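AmpC, 20 mM phosphate pH 7.0; 15 min cpd preinc, RT; start with nitrocefin (800 uM stock); A480 kinetic read, 20 s intervals, 4 min. No-enzyme wells = negative control.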
Anthrax LT inh: inhibitors of anthrax lethal toxin internalization | AID 912 | Potency, µM (doses to about 40 µM), for inactives: at the top dose activity change, negative = inhibition, most hits filed as inhibitors | Cells, anthrax lethal toxin internalization, FRET ratio (460/530) | 0.67% of 70,000 active; note: % is set by controls: 0 for no effect and ±100 for the full control effect; nearly all actives have a fitted effect of over 50% in size
An asterisk follows results filed as active; i = inactive; ? = inconclusive; · = no result shown; ! = not active in a repeat; [ ] = another dose, or the depositor's remark. Sampled rows, rich in hits. Any-hit rate of the full collection: about 2.4%. Unless noted, calls come from the whole dose curve. Potency is the fitted concentration of half-maximal effect.

SMILES | SmPrx2 inh | AmpC inh det | AmpC inh no det | Anthrax LT inh
CNCCCCOc1ccccc1Cc1ccccc1 | >57 | 2% | 55% | 32µM*
O=c1c2ccccc2sn1-c1ccc(S(=O)(=O)N2CCCCC2)cc1 | >57 | -4% | -7% | 0.16µM*
CCN(CC)S(=O)(=O)c1cccc(-c2nnc(SCC(=O)NC)n2CCc2ccccc2)c1 | >57 | 0% | 106% | 2%
CS(=O)(=O)c1ccc(Cl)c(C(=O)O)c1 | >57 | 1% | 7% | -1%
O=C(Nc1ccc(N2CCN(C(=O)c3ccco3)CC2)c(Cl)c1)c1cc2ccccc2o1 | >57 | -4% | 18% | ?
COc1ccc(N2CCN(CCCNC(=O)CC3Oc4ccc(C)cc4NC3=O)CC2)cc1 (stereo not drawn) | >57 | 13% | 4µM*[single pt active] | ?
N[C@@H](Cc1cc(-c2ccc(Cl)cc2Cl)cc(CP(=O)(O)O)c1O)C(=O)O | >57 | 16µM* | ? | ?
COc1cc(NC(=O)C2CCC(CNc3c(N4CCCCC4)c(=O)c3=O)CC2)cc(OC)c1 (stereo not drawn) | >57 | 13% | 4µM*[single pt active] | ?
CCCCNN | >57 | -1%[5.75 µM] | 1%[5.75 µM] | ·
Cn1c(=O)oc2cc(S(=O)(=O)NC(Cc3ccccc3)C(=O)N3CCCCC3)ccc21 (stereo not drawn) | >57 | 11% | 4µM*[single pt active] | 9%
CC(C)(C)C(=O)COC(=O)c1cccc(NC(=O)c2ccco2)c1 | >57 | -6% | 10% | -10%
BrCC(Br)C1CCC(Br)C(Br)C1 (stereo not drawn) | · | 9% | -22% | 16µM*
COC(=O)c1ccc(CSc2nc3scc(-c4cccs4)c3c(=O)[nH]2)o1 | >57 | -5% | 13µM* | -2%
COc1cc(OC)c(NC2c3ccccc3C(=O)N2c2cc(C)ccn2)cc1Cl (stereo not drawn) | >57 | 9% | 82% | -10%
Cc1ccc(S(=O)(=O)C2(C(=O)Nc3ccc4c(c3)OCO4)CC2)cc1 | >57 | 22% | 4µM*[single pt active] | -7%
COC(=O)Cc1cc(=O)n2[nH]c(C)nc2n1 | >57 | -1% | 0% | -8%
CCOC(=O)CSC1=C(C#N)C(c2ccc(C)cc2)C2=C(CCCC2=O)N1 (stereo not drawn) | >57 | -1% | 22% | 16%
Cc1ccc(CNC(=O)c2cc3c(-c4ccc(Cl)cc4)nn(C)c3s2)o1 | >57 | 16% | 4µM*[single pt active] | -8%
COC(=O)C(C(C)=O)C(=O)C(Cc1ccccc1)NC(=O)OCc1ccccc1 (stereo not drawn) | · | · | · | -12%[8 µM]
O=C(CCN1C(=O)C2C3C=CC(C3)C2C1=O)NCCc1ccccc1 (stereo not drawn) | >57 | -4% | 17% | -10%
CCN1CCCC1CNC(=O)c1cc2c(-c3cccc(OC)c3)nn(C)c2s1 (stereo not drawn) | >57 | -3% | 55% | 16µM*
COc1ccc(S(=O)(=O)Cc2ccc(C(=O)NCc3cccs3)o2)cc1 | >57 | 8% | 4µM*[single pt active] | -11%
COc1cc2c(C)nc3onc(-c4ccccc4)c3c2cc1OC | >57 | -4% | 104% | 1µM*
CCCN1C(=O)SC(CC(=O)Nc2ccccc2)C1=O (stereo not drawn) | >57 | 13% | -2% | 13%
CCOc1ccc(N(C(C)C(=O)NC2CCCCCC2)S(C)(=O)=O)cc1 (stereo not drawn) | >57 | 1% | 59% | -2%
SMILES | SmPrx2 inh | AmpC inh det | AmpC inh no det | Anthrax LT inh
O=C1C(C2=C(O)c3ccccc3C2=O)=Nc2ccccc21 | >57 | 11% | 13µM* | -6%
Cc1nc2ccccc2c2oc(C(=O)N3CCN(C(=O)c4ccco4)CC3)cc12 | >57 | 3% | 104% | 8%
N#CCCn1c(=O)c(-c2cccs2)nc2cnc(N3CCOCC3)nc21 | >57 | 2% | -1% | ?
Cn1c(C(=O)NCCN2CCOCC2)cc2c(=O)n(C)c3ccccc3c21 | >57 | 10% | 106% | -18%
O=C(Cn1ncc2c(=O)oc3ccccc3c21)NCCN1CCN(c2ccccc2F)CC1 | >57 | 12% | 4µM*[single pt active] | 0%
Cc1oc(-c2ccccc2F)nc1CS(=O)CC(=O)NCc1cccs1 (stereo not drawn) | >57 | 10% | 4µM*[single pt active] | 0%
CN(CC(CC(=O)Nc1nncs1)c1ccccc1)S(=O)(=O)c1ccccc1 (stereo not drawn) | >57 | 9% | 4µM*[single pt active] | 5%
O=C(O)c1cc2cc(Cc3cccnc3)ccc2o1 | >57 | -1% | 13% | 7%
CC(=O)Nc1cccc(NC(=O)CSc2nnnn2Cc2ccccc2)c1 | >57 | -1% | -6% | -12%
Cn1cccc1Cc1nnc(SCC(=O)NC2CCCCC2)n1-c1ccc(F)cc1 | >57 | 15% | 112% | -6%
CCOc1ccc(C2C(C#N)=C(N)SC(N)=C2C#N)cc1OCC | >57 | -1% | 5% | 1%
O=C(CC1Oc2ccccc2NC1=O)NCCCN1CCOCC1 (stereo not drawn) | >57 | 9% | 2% | 7%
Cn1c(=O)oc2cc(S(=O)(=O)Nc3ccc4c(c3)OCCO4)ccc21 | >57 | 9% | -5% | 2%
O=C(c1ccco1)N1CCN(c2ncnc3c2cnn3-c2ccccc2)CC1 | >57 | -4% | -1% | ·
CCN(CC)C(=O)N1CCN(S(=O)(=O)c2ccc(C)c(C)c2)CC1 | >57 | -4% | 65% | -2%
CCCCSc1c(C)c2cc3c(cc2[nH]c1=O)OCO3 | >57 | -4% | 16µM*[single pt active] | ·
O=C(NCCc1c[nH]c2ccccc12)c1ccc(S(=O)(=O)NCc2ccco2)cc1 | >57 | -4% | 16µM* | -28%
C[C@@]12C=CC(=O)C=C1CC[C@@H]1C2=CC[C@]2(C)[C@@H]1CC[C@H]2C(=O)CN1CCN(c2cc(N3CCCC3)nc(N3CCCC3)n2)CC1 | i | 0% | 86% | 16%
COc1cc(Cc2cnc(N)nc2N)cc(OC)c1OC | >57 | -1% | 6.3µM*! | ?
Cc1ccc(S(=O)(=O)C2(C(=O)Nc3cccc(F)c3)CC2)cc1 | >57 | 11% | 4µM*[single pt active] | -14%
Cc1nnc(NC(=O)NC(C)N2C(=O)C3C4C=CC(C4)C3C2=O)s1 (stereo not drawn) | >57 | -5% | -12% | -7%
CN(C)CCCN1c2ccccc2Sc2ccc(Cl)cc21 | >57 | 1%[12.8 µM] | 52%[12.8 µM] | ?
COc1ccccc1-n1c(SCC(=O)N2CCCC2)nc2cccnc21 | >57 | -1% | 16% | 12%
COc1ccc(NS(=O)(=O)c2ccc3oc(Nc4ccc5c(c4)OCCO5)nc3c2)cc1 | >57 | 13% | 3.2µM* | 13µM*
CCC(=O)Oc1ccc2c(C)cc(=O)oc2c1C | ? | 3% | -5% | ?
O=C(Cn1cnc2scc(-c3ccccc3)c2c1=O)N1CCOCC1 | >57 | -5% | -1% | 8%
O=C(CC1Oc2ccccc2NC1=O)NCCCN1CCN(C2CCCCC2)CC1 (stereo not drawn) | ? | 17% | 4µM*[single pt active] | -8%
CC(=O)c1ccc(NC(=O)c2cc(CC(C)C)on2)cc1 | >57 | 11% | 4µM*[single pt active] | -16%

Screens as filed in PubChem BioAssay.
